Source: PubChem BioAssay (National Center for Advancing Translational Sciences (NCATS))
KB-3-1 tox: KB-3-1 parental cell cytotoxicity; KB-3-1 viability, CellTiter-Glo ATP luminescence, 72 h; Potency, µM (top dose mostly 46.1 µM), usual class: cytotoxic; hit rate 1.4% among 400,000; note: nearly all actives have a fitted effect of over 60% in size
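Viability of parental KB-3-1 cells, measured by CellTiter-Glo luminescence, followed a 72 h incubation at 37 °C with pinned compounds in phenol-red-free DMEM containing 10% FBS.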
DT40 TDP1 no CPT: qHTS for Inhibitors of human tyrosyl-DNA phosphodiesterase 1 (TDP1): qHTS in cells in absence of CPT; DT40 Tdp1-/- hTDP1 cells, no CPT, ATP luminescence, 48 h; AID 686978, 2013; hit rate 15% among 420,000; Potency, µM (highest dose often 46.2 µM), for inactives: top-dose activity change, negative = growth inhibition, most hits filed as inhibitors; note: nearly all actives have a fitted effect of over 55% in size
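Camptothecin absent (DMSO only). Human TDP1-complemented DT40 knockout cells, 400 cells/well, 37 °C for minimum 48 hr; ATP measured via CellTiter-Glo, 30 min dark incubation, luminescence.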
KB-V1 MDR tox: kills drug-selected multidrug resistant KB-V1 cells; AID 1347076; KB-V1 MDR cells viability, CellTiter-Glo, 72 h; Potency, µM (series often up to 46.1 µM), hits mostly cytotoxic; hit rate 3.4% among 400,000; note: nearly all actives have a fitted effect of over 60% in size
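Following 72 h at 37 degrees C with compound, KB-V1 cell viability was read by CellTiter-Glo luminescence, medium being phenol-red-free DMEM plus 10% FBS; concentration-response parameters came from normalized, curve-fitted qHTS data.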
HT1080NT lethal: kills 2HG-producing HT-1080-NT fibrosarcoma cells. Potency, µM (top dose mostly 46.1 µM), for the others: top-dose activity, negative = less viability, usual class: cytotoxic. HT-1080-NT fibrosarcoma viability, CellTiter-Glo ATP luminescence, 48 h. hit rate 1.6% among 360,000;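 note: NT is the 2HG producing partner of a matched IDH1 knockdown line; 0% = DMSO-treated cells and -100% = media-only wells without cells; nearly all actives have a fitted effect of over 55% in size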
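Luminescent CellTiter-Glo readout after 48 hours of compound exposure at 37 degrees C defined viability of HT-1080-NT cells. Activity was normalized to DMSO wells and cell-free media wells; concentration-response curves were fitted and assigned curve classes.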
DT40 TDP1 CPT: DT40-hTDP1 cell growth loss with CPT. chicken DT40 Tdp1-/-;hTDP1 cells + 20 nM CPT, ATP luminescence, 48 h. hit rate 12% among 420,000. Potency, µM (top dose mostly 46.2 µM), for the others: at the highest dose activity change, negative = growth inhibition, most hits filed as inhibitors; note: nearly all actives have a fitted effect of over 55% in size
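Chicken DT40 Tdp1-/- cells complemented with human TDP1, 400 cells/well, exposed to compounds plus 20 nM camptothecin for at least 48 h at 37 C; viability read as ATP content by CellTiter-Glo luminescence.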
HT1080 IDH1KD tx: kills HT-1080 cells with IDH1 knockdown | HT-1080 IDH1 knockdown viability, ATP luminescence, 48 h | Potency, µM (titrated, usually from 46.1 µM), inactives show at the top dose activity, negative = toxicity, actives largely listed as cytotoxic | hit rate 2% among 360,000 | AID 686971;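 note: 0% = DMSO wells and -100% = cell-free medium wells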
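% activity derives from luminescence (CellTiter-Glo), normalised to DMSO and no-cell wells. HT-1080-IDH1KD cells, 750/well, had 48 h compound exposure at 37 °C.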
Active calls of the source: *; i = inactive; ? = inconclusive; . = no result given; ! = repeats disagree; [ ] = another dose, or the depositor's remark. Sampled rows, rich in hits. Any-hit rate of the full collection: about 19%. Calls come from the whole dose curve; as a rule, active = well fitted curve in the direction sought with a large enough effect; inconclusive = small, poorly fitted or top-dose-only effect, or another doubt; inactive = no such curve, though single readings can be large; an effect the other way counts as inactive or inconclusive. Unless noted, % is set by controls: 0 for no effect and ±100 for the full control effect; potency is the fitted concentration of half-maximal effect.

SMILES | KB-3-1 tox | DT40 TDP1 no CPT | KB-V1 MDR tox | HT1080NT lethal | DT40 TDP1 CPT | HT1080 IDH1KD tx
COc1ccc(CCn2c(=N)c(C(=O)NC3CCCC3)cc3c(=O)n4ccccc4nc32)cc1OC | ? | 0.65µM* | i | 9% | 0.73µM* | 2%
COc1ccccc1-c1n[nH]nc1C1=CC(=O)C[C@H](c2ccc(F)cc2)C1 | i | ? | i | -3% | ? | -6%
COc1ccc2[nH]c(C(=O)O)c(CCNC(C)=O)c2c1 | i | 7% | i | 10% | -2% | 10%
C/C(N)=C(/C#N)C(=O)CSc1nc2ccccc2c(=O)n1Cc1ccc(C)cc1 | ? | ? | ? | ? | -29% | 16µM*
COc1ccc(NC(=O)c2cc(-c3ccc(C)o3)nc3ccccc23)c(OC)c1 | i | 12µM* | ? | -26% | ? | ?
COC(=O)c1ccccc1NC(=O)c1ccccc1SC | i | -19% | i | -8% | -7% | 0%
CCN(CC)c1nc(-c2ccccc2)ncc1S(=O)(=O)c1ccc(C)cc1 | i | 16µM* | i | ? | ? | -27%
O=C(NCc1cccc(C(F)(F)F)c1)c1ccc2sc([C@H]3C[C@H](O)[C@@H](CO)O3)nc2c1 | i | 16µM* | i | 3% | ? | -7%
Cc1onc(-c2c(F)cccc2Cl)c1C(=O)Nc1cc(S(=O)(=O)N2CCCCC2)ccc1O | ? | 16µM* | 23µM* | ? | 16µM* | -14%
COCCNC(=S)NNc1cccc(C(=O)O)c1 | i | ? | i | 4% | ? | -1%
C/C(=N/NC(=O)C(O)(c1ccccc1)c1ccccc1)c1ccc([N+](=O)[O-])o1 | ? | 21µM* | ? | -29% | 21µM* | ?
CCOc1ccc(Br)cc1S(=O)(=O)Nc1ccc(C(=O)Nc2ccc(C)cc2)cc1 | i | ? | 7.3µM* | -11% | ? | -17%
CC(C)(C)c1ccc(C(=O)N2CCOC23CCCCC3)cc1 | i | 13µM* | i | 1% | 15µM* | 7%
CCCS(=O)(=O)NCc1c(C)ncc2c1CCN(C(=O)/C=C/c1ccc(F)cc1F)C2 | . | -24% | . | . | -3%[9.04 µM] | .
Cn1c(=O)c2c(-c3ccccc3)n(-c3cc([N+](=O)[O-])ccc3N)cc2n(C)c1=O | i | ? | ? | -4% | ? | -3%
CC1=NN(C(N)=S)C(=O)C1N=Nc1ccccc1C (stereo not drawn) | i | 1.6µM* | ? | -3% | 1.6µM* | -1%
CC(C)C[C@H]1CN([C@@H](CC(C)C)CN2CCC[C@H]2CN2C(=O)C(=O)NC[C@@H]2Cc2ccc(O)cc2)C(=O)C(=O)N1CC1CCCCC1 | ? | 29µM* | ? | 2% | ? | 8%
CCOC(=O)CNC(=O)Cn1cnc2c(nnn2-c2cccc(Cl)c2)c1=O | ? | -4% | i | 10% | 4% | -9%
CCN(CC)CCCN(Cc1cc2cc(OC)ccc2[nH]c1=O)C(=O)Nc1ccccc1 | i | ? | i | ? | ? | ?
COc1cc(C(=O)NCC(=O)N/N=C/c2ccccn2)cc(OC)c1OC | i | -3% | i | 12% | 14% | 14%
O=C(c1ccco1)N1CCN(C(=O)c2cc(-c3ccncc3)nc3ccc(Br)cc23)CC1 | i | 9.2µM* | ? | -1% | 21µM* | -1%[9.24 µM]
CCOc1ccc(NC(=O)CCNS(=O)(=O)c2ccc3c(c2)CC(C)N3C(C)=O)cc1 (stereo not drawn) | i | 23µM* | ? | -2% | 15µM* | 9%
COc1ccc(NS(=O)(=O)c2cc(NC(=O)c3ccccn3)ccc2OC)cc1Br | i | -4% | i | -8% | ? | -9%
CCc1nc2ccc(C(=O)NCCCn3ccnc3)cn2c1N(CC)CCOC | i | 9% | i | 22% | -3% | 12%
COc1ccc(N2CCN(C(=O)c3cn(Cc4ccccc4)nc3-c3cccnc3)CC2)cc1 | i | -16% | i | 1% | -24% | -1%
SMILES | KB-3-1 tox | DT40 TDP1 no CPT | KB-V1 MDR tox | HT1080NT lethal | DT40 TDP1 CPT | HT1080 IDH1KD tx
CC(C)(C)OC(=O)NCCc1nnc(SCC(=O)c2ccc(Cl)cc2)o1 | i | ? | ? | 8% | 23µM* | 0%
Cc1ccc(-c2nc(CS(=O)CC(=O)N3CCN(c4ccccc4)CC3)c(C)o2)cc1 (stereo not drawn) | ? | 15µM* | i | -16% | 23µM* | -5%
CC(=O)c1ccc2c(c1)N(Cc1ccc3ccccc3c1)C(=O)C(C)S2 (stereo not drawn) | ? | 5.2µM* | ? | ? | 5.8µM* | ?
O=c1[nH]c(=S)[nH]c2c1C(c1ccc(F)cc1)OC(CCOCc1ccccc1)C2 (stereo not drawn) | i | -3% | i | -14% | 5% | 1%
O=C1CC(Sc2cccs2)C(=O)N1c1ccccc1 (stereo not drawn) | i | 3.7µM* | i | -14% | 3.7µM* | -23%
COc1ccc(/C(C)=N/NC(=S)NCc2ccco2)cc1 | i | 1.5µM* | i | 1% | 2.9µM* | -5%
CC1OC(CCc2cccc(Cl)c2)Cc2[nH]c(=S)[nH]c(=O)c21 (stereo not drawn) | i | 26µM* | ? | -14% | ? | -5%
O=C(CCn1c(=O)oc2ccccc21)N(Cc1ccccc1)c1ccccc1 | i | ? | i | -13% | ? | -1%
COc1ccc2o/c(=N\O)c(C(=O)Nc3ccccc3OC)cc2c1 | i | 5.8µM* | i | -1% | 3.7µM* | -1%
Cc1cc([N+](=O)[O-])nn1CCCC(=O)N1CCN(c2ccc(F)cc2)CC1 | i | ? | 18µM* | -5% | -30% | 1%
CCCCSc1nc(C)cc(C)c1S(=O)(=O)c1ccccc1C | ? | ? | i | -1% | 18µM* | -8%
COc1cccc(-c2nc(CS(=O)(=O)CC(=O)Nc3ccccc3Cl)c(C)o2)c1 | 15µM* | ? | 6.5µM* | -30% | ? | -25%
CCOC(=O)C(Cc1ccccc1)C(=O)Nc1cccc2ccccc12 (stereo not drawn) | i | -25% | i | 2% | -22% | 3%
Cc1c(Cl)cccc1NC(=O)CSCC(N)=O | i | -5% | i | 3% | -2% | -1%
COC(=O)c1cccc(-n2c(CCC(=O)O)ccc2-c2cccs2)c1 | i | 6% | ? | 0% | -17% | 0%
Cc1ccc(C2c3[nH]c4ccccc4c3CCN2C(=O)CCC2CCCC2)cc1 (stereo not drawn) | . | ? | . | . | 16µM* | .
O=S(=O)(Cc1ncc(C(F)(F)F)cc1Cl)c1ccccc1 | ? | ? | ? | -21% | 23µM* | ?
